# MOR-DOR inv ag = mu-delta opioid heterodimer inverse agonism | P35372+P41143 | cell-based MOR-DOR heterodimer luminescence | inhibition, % at 9.3 µM | hit rate 0.21% among 340,000; in the data active means inhibition above about 22%, passing the limit was not always enough;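 further: 0% = cells with DMSO and 100% = wells without cells with DMSO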
# OPRM1-OPRD1 ag = agonists of human mu-delta opioid receptor heterodimerization. P35372+P41143. hit rate 0.3% among 340,000. activation, % at 9.3 µM. cells, OPRM1-OPRD1 heterodimerization, luminescence. AID 504326; in the data active means activation above about 18%;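 further: 0% = vehicle-treated cells and 100% = reference agonist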
# HTR5A inv ctr = HTR5A inverse agonism, opioid heterodimer counter-screen; hit rate 0.083% among 340,000; HTR5A cell line, luminescence; P47898; AID 504634; inhibition, % at 9.3 µM; in the data active means inhibition mostly above about 23%, no sharp cut-off; inactive means mostly below about 18%;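 further: 0% = cells with DMSO and 100% = no-cell wells with DMSO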
# HTR5A ag ctr = activates human HTR5A in OPRM1-OPRD1 agonist counter-screen. HTR5A agonist assay, luminescence, cell-based. hit rate 0.61% among 340,000. AID 504692. activation, % at 9.3 µM; in the data active means activation mostly above about 9.5%, no sharp cut-off; inactive means mostly below about 7.6%;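 further: 0% = cells with vehicle only and 100% = reference agonist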
# MsrA inh = inhibits bovine methionine sulfoxide reductase A. inhibition, % at 15.5 µM. AID 651718. purified bovine MsrA, absorbance read-out. hit rate 0.75% among 360,000; in the data active means inhibition above about 4.5%;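 further: 0% = vehicle wells with enzyme and 100% = reference inhibitor wells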
# MsrA act = bovine methionine sulfoxide reductase A activation. activation, % at 10.6 µM. purified bovine MsrA, absorbance read-out. AID 602163. hit rate 0.3% among 360,000; in the data active means activation above about 7.5%;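 further: 0% = vehicle and 100% = reference activator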
# An asterisk follows results filed as active; i = inactive; nt = no result given; + = active, no number. Most compounds without a hit are left out; they make up all but 1.9% or so of the library.
SMILES,MOR-DOR inv ag,OPRM1-OPRD1 ag,HTR5A inv ctr,HTR5A ag ctr,MsrA inh,MsrA act
COc1ccc(-n2c(=O)[nH]cc(C(=O)Nc3ccc4c(c3)OCCO4)c2=O)cc1,-0.3,0.1,-7.8,2.6,-0.2,-1.3
COc1ccccc1Cc1c(C2CCCCC2)nc2c(C)cc(Br)cn12,nt,nt,nt,nt,1.2,nt
C=CCN1C[C@H](COC(=O)c2ccc(C)c(C)c2)Oc2cccc(F)c2S1(=O)=O,nt,nt,nt,nt,0.6,nt
COc1ccc(-n2c(CN3CCN(c4ccccc4OC)CC3)nc3ccc([N+](=O)[O-])cc3c2=O)c(OC)c1,10.2,-2.2,-38.5,9.9*,-0.1,-1.5
COCCNC(=O)C1CCCN(C(=O)c2ccc3c(c2)C(C)(C)CCC3(C)C)CC1 (stereo not given),nt,nt,nt,nt,0.0,-4.7
CCC(CC)=NNc1ccc([N+](=O)[O-])cc1[N+](=O)[O-],-22.3,3.1,5.3,-1.9,-0.3,-12.1
COc1ccc(NS(=O)(=O)c2cccc(C(=O)NCc3ccccc3CN3CCCC3)c2)cc1,2.1,-0.6,-36.4,12.0*,-1.1,-7.4
N#C/C(=C\c1ccco1)C(=O)NCC1CCCO1 (stereo not given),18.9,-3.5,-8.8,4.0,7.0*,-6.3
COCc1cc(N2CCNC[C@@H]2C)ccc1N1CCS(=O)(=O)CC1,nt,nt,nt,nt,-0.6,nt
C#CCN(C[C@H]1[C@H](OC(=O)NCCCCCC)[C@H](OC(=O)NCCCCCC)CN(C(=O)OC(C)C)N1C(=O)OC(C)C)S(=O)(=O)c1ccc(C)cc1,nt,nt,nt,nt,0.8,nt
CN(C)c1cccc2c(S(=O)(=O)NC(=O)[C@H]3O[C@@H](n4ccc(=O)[nH]c4=O)[C@H](O)[C@@H]3O)cccc12,nt,nt,nt,nt,1.1,nt
CS(=O)(=O)c1ccc2nc(NC(=O)c3ccccc3)sc2c1,13.2,-2.8,-7.9,2.1,1.0,-0.3
On1ccccc1=S,+,i,22.8,-9.8,0.2,7.0
COc1cc(C[C@H](C)[C@H](C)Cc2ccc3c(c2)OCO3)ccc1O,-12.4,2.7,-0.3,2.3,nt,16.4*
CSc1ccc(/C=C2\C(=N)N3N=C(CC(=O)N4CCOCC4)SC3=NC2=O)cc1,8.0,-1.6,-36.7,11.9*,-0.1,-12.7
COc1ccc(NC(=O)Nc2cccc3c2O[C@H](CN(C)S(=O)(=O)c2c(C)noc2C)[C@@H](C)CN([C@H](C)CO)C3=O)cc1,4.5,-1.0,-38.7,10.4*,0.1,-1.5
COc1ccc(OC)c(NC(=O)Nc2nc(CN(C)C)cs2)c1,nt,nt,nt,nt,0.3,-1.8
Cc1cc(C)cc(N(CCC#N)C(=O)CSC2=Nc3ccccc3C3CC=NN23)c1 (stereo not given),-8.1,1.8,-41.3,11.6*,-1.6,-3.0
Cc1ccc(S(=O)(=O)Nc2nc(C)c(C(=O)N/N=C/c3ccccc3)s2)cc1,9.4,-2.0,-9.5,13.1*,3.4,-2.8
COc1cc(N2CCC(O)CC2)ccc1Nc1cc(Nc2ccccc2S(=O)(=O)C(C)C)c2cc[nH]c2n1,nt,nt,nt,nt,2.5,nt
C[C@H](CO)N1C[C@H](C)[C@@H](CN(C)C(=O)Nc2ccc(C(F)(F)F)cc2)OCc2cn(nn2)CCCC1=O,nt,nt,nt,nt,1.1,nt
COC(=O)c1ccc(CSc2nnc(NC(=O)C3CCCO3)s2)cc1 (stereo not given),11.0,-2.0,-3.8,1.5,-0.3,-0.7
COc1cc(C(=O)O/N=C(\N)c2ccc([N+](=O)[O-])cc2)cc(OC)c1OC,-73.8,10.2,-10.8,4.0,-0.4,-3.8
COc1ccc(C(CNC(=O)c2cc(C)on2)N(C)C)cc1 (stereo not given),-82.8,11.0,7.0,-2.6,-1.9,-9.9
CCn1c(C)nc2cc(C(=O)NN=C(C)c3ccc(C#N)cc3)ccc21,9.1,-1.9,-51.5,13.1*,0.1,-9.0
SMILES,MOR-DOR inv ag,OPRM1-OPRD1 ag,HTR5A inv ctr,HTR5A ag ctr,MsrA inh,MsrA act
O=S(=O)(c1cccc(C(F)(F)F)c1)N1CCCC1c1cccnc1 (stereo not given),10.9,-2.1,-14.1,-2.6,-1.0,-3.5
CC(=O)c1ccc(-c2ccc(C(=O)N3CCC(C(N)=O)CC3)o2)cc1,2.0,-0.4,4.0,-1.6,7.6*,-3.5
Cc1ccc(C(=O)NC(=S)Nc2ccc(N3CCOCC3)cc2)c(C)c1,0.2,0.0,8.5,-1.3,0.9,-3.3
Cc1[nH]nc2c1C(c1ccccc1)N(Cc1ccccc1)C2=O (stereo not given),nt,nt,nt,nt,-0.5,nt
CC(C)C[C@@H]1COc2cccc(NC3CC3)c2S(=O)(=O)N1,nt,nt,nt,nt,0.7,nt
CCCCNc1c(-c2ccc(OC)c(Sc3ccc(OC)cc3)c2)nc2ccccn12,-64.4,11.5,-28.4,11.1*,nt,-2.6
COc1ccc(C(=O)C(=O)N2CCN(C(=O)c3cc(C(F)(F)F)cc(C(F)(F)F)c3)CC2)cc1OC,nt,nt,nt,nt,1.1,nt
Cc1ccc2oc(=O)c3cnn(CC(=O)N4CCN(c5ccccc5)CC4)c3c2c1,-1.8,0.3,3.2,1.5,1.1,5.9
CCOc1ccc(NC(=O)CN2C(=O)c3cccc4cccc2c34)cc1,nt,nt,nt,nt,0.3,nt
Cc1c(C(=O)OCC(=O)Nc2ccc(S(N)(=O)=O)cc2)oc2c1ccc1ccccc12,-48.4,10.0,-20.7,11.7*,0.2,-3.3
COc1cccc(/C=N/NC(=O)CCn2c3ccccc3c3ccccc32)c1,-23.1,3.7,-21.4,11.6*,0.9,-3.1
C=CCC1CCC/C(=N\NS(=O)(=O)c2ccc(C)cc2)C1 (stereo not given),-2.3,0.4,-49.1,13.4*,-0.6,-10.6
CCC(=O)Nc1ccc(Cl)c(NC(=O)c2ccc([N+](=O)[O-])cc2)c1,-32.7,4.5,-30.7,11.5*,-0.2,-2.7
CCOc1ccc(Cn2nnc(C(=O)Nc3cc(C)cc(C)c3)c2N)cc1,-29.9,6.0,-31.1,11.8*,0.6,0.8
N#C/C(=C(\O)Cc1ccccc1)c1nc2ccccc2[nH]1,10.5,-2.5,-7.1,0.4,2.9,-1.5
COC(=O)[C@]12C[C@H](CC(=O)N3CCC(c4ccccc4)CC3)C(=O)N(Cc3ccc4c(c3)OCO4)C1=C[C@H](COCc1ccccc1)O[C@@H]2C,nt,nt,nt,nt,0.6,nt
Nc1nc2c(ncn2[C@@H]2O[C@H](C(=O)N[C@H](Cc3ccccc3)C(=O)NC3CCCCC3)[C@@H](O)[C@H]2O)c(=O)[nH]1,nt,nt,nt,nt,1.0,nt
CCCc1ccc2oc(C(=O)N3CCN(c4cnccn4)CC3)c(C)c2c1,-15.7,2.9,-33.4,12.7*,-0.8,-11.5
O=C1NC(c2ccccc2)(c2ccccc2)C(=O)N1CNc1ccccn1,nt,nt,nt,nt,0.2,nt
CC(=O)N(c1ccccc1)C1CCCC1,12.9,-2.1,8.4,1.4,-1.2,-0.4
COc1ccccc1-n1c(SC)nc2c(sc(=S)n2-c2ccccc2)c1=O,15.9,-2.9,-13.2,3.4,1.3,-5.0
CC(C)C1CC(N(C)C)=CC(=S)N1 (stereo not given),nt,nt,nt,nt,2.3,nt
Cc1nn(C(=O)c2ccco2)c(C)c1Sc1ccccc1,-3.7,0.9,10.3,11.5*,-0.3,-4.0
COc1ccc(C2=Nn3c(nnc3-c3ccccc3OC)SC2)cc1OC1CCOC1 (stereo not given),-0.4,0.1,-12.6,3.9,4.6*,-1.8
COc1ccc(OC)c2c1sc(=NC(=O)c1ccco1)n2C,-3.4,0.6,-47.8,-0.2,3.4,-2.2

# Screening data (PubChem)
